Laboratory results published in PubChem BioAssay.
The source made the active and inactive calls.

Tests used:
[1] = biological target: Albumin (Bos taurus) (UniProt P02769); assay: compounds binding labelled BSA control protein – biochemical, small-molecule microarray, Alexa647 label, 635/667 nm fluorescence, artefact control for SMM control protein annotation, profiling panel (AID 1118); conditions: BSA-A647 binding, fluorescence 635 nm, higher = more signal;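 further: score merges 667 nm emission intensity and signal-to-noise per printed compound spot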
Sequence of Albumin (Bos taurus) (P02769 whole entry, looked up): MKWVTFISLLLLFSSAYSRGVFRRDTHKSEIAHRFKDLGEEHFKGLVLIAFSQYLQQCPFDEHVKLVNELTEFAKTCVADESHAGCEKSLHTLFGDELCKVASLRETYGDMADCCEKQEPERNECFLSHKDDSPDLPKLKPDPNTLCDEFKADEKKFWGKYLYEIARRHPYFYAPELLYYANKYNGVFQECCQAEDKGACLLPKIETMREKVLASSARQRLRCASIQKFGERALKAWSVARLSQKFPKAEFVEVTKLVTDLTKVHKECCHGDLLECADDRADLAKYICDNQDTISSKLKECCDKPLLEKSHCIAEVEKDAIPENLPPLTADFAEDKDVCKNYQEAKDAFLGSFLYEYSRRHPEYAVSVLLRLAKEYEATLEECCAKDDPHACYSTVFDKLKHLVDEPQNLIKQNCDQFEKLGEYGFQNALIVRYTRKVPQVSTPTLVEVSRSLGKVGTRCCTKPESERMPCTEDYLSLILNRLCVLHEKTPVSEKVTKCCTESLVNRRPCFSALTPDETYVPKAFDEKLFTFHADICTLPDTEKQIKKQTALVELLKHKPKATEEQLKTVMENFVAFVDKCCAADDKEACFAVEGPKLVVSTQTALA

[2] = probe aXIP binding to arrayed compounds – biochemical, NeuroSMM set, 635/667 nm fluorescence, primary screen (AID 1119); conditions: small-molecule microarray, higher = more signal, called active from +8 up or from −8 down;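 further: probe is the protein aXip251-270 applied at 1 µg/mL to compound-printed slides; binding of probe to printed compounds measured as 667 nm fluorescence plus signal to noise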
[3] = probe aNOTCH3 binding on compound microarray – biochemical, small-molecule microarray, 635/667 nm fluorescence, primary screen (AID 1120); conditions: higher = more signal;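 further: probe is a biotin-tagged antibody raised against NOTCH3 rather than NOTCH3 protein; score merges spot fluorescence near 667 nm with spot signal to noise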
[4] = probe aNOTCH2 binding on compound microarray – biochemical, small-molecule microarray, 635/667 nm fluorescence, primary screen (AID 1121); conditions: higher = more signal;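 further: score merges feature fluorescence read at 667 nm with its signal to noise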
[5] = biological target: Carbonic anhydrase 2 (Homo sapiens) (UniProt P00918); assay: compounds binding carbonic anhydrase 2 – biochemical, small-molecule microarray, Alexa647-labelled CAII, profiling panel (AID 1122); conditions: CAII-A647 binding fluorescence, higher = more signal
[6] = COS7 lysate on small-molecule microarray, probe aHis, 635 nm (AID 1123); conditions: COS7 cell lysate, fluorescence, higher = more signal;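 further: z-score combines 667nm fluorescence intensity with signal-to-noise per printed compound spot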
[7] = probe aLAP1 signal on lysate-treated microarray – cell lysate, small-molecule microarray, COS7 lysate, primary screen (AID 1124); conditions: probe aLAP1, fluorescence, higher = more signal;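 further: lysate comes from COS7 cells expressing LAP1 and is applied at 0.3 µg/mL; score merges spot fluorescence near 667 nm with signal-to-noise over triplicate slides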
[8] = system: Sam68 (KHDRBS1); assay: compounds binding KHDRBS1 protein – biochemical, small-molecule microarray, 635 nm fluorescence, primary screen (AID 1125); conditions: higher = more signal;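 further: score merges 667 nm channel intensity with signal to noise over triplicate slides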
[9] = system: Chordin-like protein 2 (CHRDL2); assay: compounds binding chordin-like 2 – biochemical, small-molecule microarray, 635 nm fluorescence, primary screen (AID 1126); conditions: fluorescence 635 nm, higher = more signal;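 further: printed compound slides probed with Chrdl2 protein at 4 µg/mL for 1 h at 4 C; score merges 667 nm emission intensity with signal to noise over three replicate slides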
[10] = biological target: Concanavalin-A (Canavalia ensiformis) (UniProt P02866); assay: compounds binding concanavalin A lectin – biochemical, small-molecule microarray, Alexa647 label, 635 nm, artefact control for SMM control protein annotation, primary screen (AID 1127); conditions: ConA-A647 binding fluorescence, higher = more signal;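 further: z combines 667 nm emission intensity with signal-to-noise across three replicate slides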
Sequence of Concanavalin-A (Canavalia ensiformis) (P02866 whole entry, looked up): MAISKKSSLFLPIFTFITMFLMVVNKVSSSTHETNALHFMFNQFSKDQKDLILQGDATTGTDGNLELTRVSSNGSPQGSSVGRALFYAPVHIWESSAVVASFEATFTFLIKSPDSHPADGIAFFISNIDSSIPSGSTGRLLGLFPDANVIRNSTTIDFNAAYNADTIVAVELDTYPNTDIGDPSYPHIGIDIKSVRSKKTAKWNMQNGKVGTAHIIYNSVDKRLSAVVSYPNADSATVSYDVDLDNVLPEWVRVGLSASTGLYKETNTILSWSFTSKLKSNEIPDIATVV

Row | SMILES | composite z-score [1] | composite Z-score [2] | composite z-score [3] | composite z-score [4] | composite z-score [5] | composite z-score [6] | composite z-score [7] | composite z-score [8] | composite z-score [9] | composite z-score [10]
1 | C=CC[C@@H]1C=C[C@H](ON=C2c3cc(OC)ccc3O[C@H](c3cccc(OC)c3)[C@H]2O)[C@@H](CO)O1 | 0.764 | 0.196 (inactive) | -0.253 | -0.0956 | 0.427 | 0.425 | 0.266 | -0.194 | 0.105 | -0.302
2 | CC(=O)OC[C@H]1O[C@H](CCON=C(C)CCN2CCc3nc(-c4ccccc4)c(-c4ccccc4)cc3C2)C=C[C@@H]1OC(C)=O | 0.768 | 0.607 (inactive) | 0.146 | -0.0877 | 0.181 | 0.761 | 0.466 | 0.975 | -0.0682 | -0.0278
3 | CC(C)CON=C1C[C@@H](O)[C@@H](O)[C@@H]2[C@@H]3C(=O)N([C@@H](C)c4ccccc4)C(=O)[C@@H]3CC[C@H]12 | 0.663 | 0.0312 (inactive) | 0.0297 | -0.0959 | 0.378 | 0.754 | -0.0211 | 1.29 | 0.315 | 1.07
4 | CCOC(=O)CCN1C(=O)[C@H]2[C@H]3[C@H](O)[C@H](O)CC(=NOC[C@@H](O)COCc4ccco4)[C@H]3CC[C@H]2C1=O | 0.494 | -0.0692 (inactive) | 0.0059 | -0.171 | 0.0762 | -0.128 | 0.0706 | 1.32 | -0.173 | 0.66
5 | CC(C)N1CC=CC23O[C@@H]4C=CCCOC(=O)C4[C@H]2C(=O)N(CCCCCCO)[C@@H]3C1=O (stereo not given in full) | -0.176 | 0.0157 (inactive) | -0.193 | 0.109 | 0.439 | -0.425 | 0.753 | -0.952 | -1.71 | -0.428
6 | NCCCCCNC(=O)[C@@H]1C[C@@H]2C(=O)N3CCC[C@H]3C(=O)N2[C@@H]1c1cccc(OCCO)c1 | 0.533 | 1.34 (inactive) | 0.453 | 0.294 | 0.659 | 1.68 | 1.09 | 1.19 | 1.14 | 1
7 | COC(=O)C1=C(C)[C@@H](O)[C@@H](C)[C@H](c2c(OC)c(OC)c(C)c(OC)c2OC)O1 | 0.529 | -0.461 (inactive) | -0.0615 | -0.14 | 0.298 | 0.206 | -0.064 | -0.441 | 0.336 | 0.484
